# Screening results deposited in PubChem BioAssay by National Center for Advancing Translational Sciences (NCATS).
# D1 PAM: human D1 dopamine receptor positive modulation; potentiation, % at 10 µM; AID 504651; P21728; HEK293 TREx D1 cells, calcium flux, dopamine EC20 potentiation; 360,000 tested, 0.036% active; in the data active = potentiation above about 30%; also: 0% is about no effect
# D1 antagonist: antagonists of human D1 dopamine receptor; HEK293 TREx D1 cells, calcium flux, dopamine EC80; stronger effect = lower value; 360,000 tested, 3.2% active; P21728; activity change, negative = inhibition, % at 10 µM; in the data active = activity change below about -30%; also: % is scaled to controls: 0 for no effect and ±100 for the full control effect
#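 Tetracycline-induced HEK293 Trex D1 cells, force-coupled to calcium, dye-loaded; compounds added and read 180 s, then EC80 dopamine added and calcium flux tracked kinetically another 180 s.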
# DRD3 antagonist: D3 dopamine receptor (human) antagonism. P35462. D3R cells, DiscoveRx beta-arrestin luminescence, antagonist mode; stronger effect = lower value. max response, negative = inhibition, %. 360,000 tested, 2.5% active; in the data active = max response below about -50%; inconclusive = no clear call, values can overlap the other calls; also: % is scaled to controls: 0 for no effect and ±100 for the full control effect
# Target sequence (P35462 whole entry, looked up): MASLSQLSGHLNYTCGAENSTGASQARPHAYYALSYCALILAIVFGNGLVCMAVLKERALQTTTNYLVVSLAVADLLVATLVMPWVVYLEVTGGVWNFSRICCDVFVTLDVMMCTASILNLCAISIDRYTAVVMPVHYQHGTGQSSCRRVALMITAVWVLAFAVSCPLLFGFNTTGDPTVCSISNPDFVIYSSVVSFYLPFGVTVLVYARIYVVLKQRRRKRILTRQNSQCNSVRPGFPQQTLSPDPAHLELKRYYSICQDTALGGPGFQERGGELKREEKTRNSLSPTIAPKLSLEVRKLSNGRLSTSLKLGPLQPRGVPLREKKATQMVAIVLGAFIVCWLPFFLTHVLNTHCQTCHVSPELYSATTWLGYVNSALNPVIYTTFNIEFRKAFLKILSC
#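 Cells expressing the human receptor were seeded at 1500 cells/well, incubated overnight at 37 degrees C in 5% CO2, then exposed to library compounds with dopamine controls for 90 minutes at 37 degrees C before luminescent detection.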
# D3 ag: D3 dopamine receptor (human) agonism | AID 652048 | D3R DiscoveRx beta-arrestin cells, luminescence, 90 min | 410,000 tested, 0.58% active | max activation, %; in the data active = max activation above about 30%; also: 0% is about no effect
#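 Agonist-mode cell screen: cells plated at 1500/well and incubated overnight at 37 °C, then exposed to library compounds for 90 min at 37 °C. Detection reagent was added for 30–60 min at room temperature, and luminescence was read.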
# D1 agonist: agonists of human D1 dopamine receptor. HEK293 T-REx D1 cells, calcium flux, agonist mode. activation, % at 2 µM. 360,000 tested, 1% active; in the data active = activation above about 30%; also: 0% is about no effect
#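 Agonism was scored from calcium flux recorded over 180 s (1 read/s) after pintool compound addition, following a 10-cycle baseline. Cells were inducible force-coupled HEK293 TREx D1, plated overnight at 30 C and loaded with no-wash calcium dye.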
# Numbers without * were called inactive; ? = inconclusive; · = not tested or not shown; ! = not confirmed by another sample. In the library only some 6% were active in any assay of this set; here they are far more common.
SMILES,D1 PAM,D1 antagonist,DRD3 antagonist,D3 ag,D1 agonist
Cc1c(C2=CCN(S(=O)(=O)c3ccc(CC(C)C)cc3)CC2)c2ccccc2n1CC(=O)N1CCCC1,-0.7,24.0,·,-23.2,37.8*
CCOCCc1nn2c(=O)cc(COC(=O)c3ccc(NC(=O)c4ccc(F)cc4)cc3)nc2s1,-0.3,7.6,·,-14.2,-0.7
Cc1ccccc1Nc1nc(N)c2ccccc2n1,-8.1,2.1,-7.9,-0.3,1.1
O=C(Nc1nc(-c2ccccc2)cs1)c1cccc([N+](=O)[O-])c1,-7.5,-25.8,-69.1*,-8.4,5.5
COc1ccccc1CNC(=O)COCc1cc(-c2cccs2)on1,1.5,-12.2,·,-11.3,-1.7
O=C(Nc1ccc(Cl)cc1)c1csc(-c2ccccc2)n1,-1.4,-9.9,1.6,-7.3,14.6
FC(F)(F)c1cnc(NNC(=S)Nc2cccnc2)c(Cl)c1,0.6,0.6,-66.6*,-10.6,3.0
COC(=O)c1sc(-c2ccccc2)cc1NC(=O)c1ccc(F)cc1,0.1,-7.7,6.9,1.2,1.2
CS(=O)(=O)N1CCCCC1c1cc(C(=O)Nc2cccc(C#N)c2)no1 (centres undefined),·,·,-8.3,-16.1,·
COc1cccc(NC(=O)Nc2ccc(Br)cn2)c1,-6.7,-14.4,0.4,49.4*,0.0
O=C(CCc1nnc2n(Cc3ccccc3Cl)c(=O)c3ccccc3n12)Nc1ccccc1,0.8,-9.5,·,-5.2,0.9
CCOc1ccccc1N(C)C(=O)c1sc2nc3n(c(=O)c2c1C)CCCC3,-2.2,-3.9,·,6.0,2.8
c1ccc(OCCn2c(COc3ccccc3)nc3ccccc32)cc1,-0.3,2.2,·,2.7,22.4
CC(C)CC1Nc2ncnc(N3CCN(c4ccccn4)CC3)c2N(Cc2ccc(Br)cc2)C1=O (centres undefined),-1.3,2.3,-99.1*!,-45.2,3.1
COc1ccc(C2=NCCn3nc4ccccc4c32)cc1,-2.6,-45.1*,0.0,-23.3,0.1
CCOc1ccc(C(=O)NCC(c2ccco2)S(=O)(=O)c2cccs2)cc1 (centres undefined),-0.9,·,·,7.4,1.4
CN(CC(=O)Nc1ccc(Cl)c(C(F)(F)F)c1)C(=O)c1ccc(S(=O)(=O)N2CCOCC2)cc1,·,·,-3.2,-12.5,·
CCOc1ccc(CCNC(=O)c2cc3c(s2)-c2ccccc2OC3)cc1OCC,-4.7,10.7,·,-6.3,-1.1
Cc1ccc(C(C)C)c(OCc2nn(CC(=O)c3ccc(OC(F)F)cc3)c3[n+]2CCCCC3)c1,-5.8,-11.8,-6.6,-9.9,91.0*
COc1cc(OC)c(NS(=O)(=O)c2ccc3c(c2)NC(=O)CCS3)cc1Cl,1.9,-38.2*,·,3.6,14.7
Cc1ccc(S(=O)(=O)CCC(=O)c2ccc(O)cc2O)cc1,-2.0,-3.5,-59.1*,4.7,3.7
Fc1ccc(C2=NN(c3ccccc3)C(c3ccco3)C2)cc1 (centres undefined),-1.6,8.2,-18.2,-0.8,4.0
Cc1ccc(C)c(OCCC(=O)OCC(=O)Nc2ccc(N3CCOCC3)cc2)c1,-4.8,-52.7*,0.1,-12.4,9.4
O=C(NCc1ccc2c(c1)OCO2)c1nc(S(=O)(=O)Cc2ccccc2)ncc1Cl,-5.4,-27.7,-65.8*,-29.5,0.8
CCN1CCN(CCCOc2ccc(-c3ccccc3)cc2)CC1,-8.8,-34.3*,?,-15.1,49.7*
O=C(C#Cc1ccccc1)c1ccc([N+](=O)[O-])cc1,-2.4,-18.0,-71.5*,-18.1,3.7
CSc1ccc(-c2nc3cccc(C)n3c2Nc2ccc(Cl)cc2)cc1,-2.0,4.9,·,-9.8,1.6
CC(C)C(=O)N1CCN(c2ccc(NC(=O)c3ccco3)cc2Cl)CC1,·,3.7,9.5,5.7,11.7
c1cc(CNC2C3CC4CC(C3)CC2C4)ccn1 (centres undefined),-0.8,-3.2,-56.8*,-15.8,2.9
